# Reference: paper PMC11006913
# Columns and labels:
# Assay in all cases: PBM; 200 nM protein, PBS
# Settings in all cases: dsDNA, one strand shown
# HESX1 [1] = target: HESX1 (Homo sapiens, UniProt Q9UBX0 95-180, R165K)
# HESX1 [2] = target: HESX1 (Homo sapiens, UniProt Q9UBX0 95-180)
# ALX1 [3] = target: ALX1 (Homo sapiens, UniProt Q15699 118-204, L144V)
# ALX1 [4] = target: ALX1 (Homo sapiens, UniProt Q15699 118-204, L144R)
# HESX1 [5] = target: HESX1 (Homo sapiens, UniProt Q9UBX0 95-180, R109Q)
# Chain of HESX1 (Homo sapiens, UniProt Q9UBX0 95-180, R109Q) (Q9UBX0 95-180 R109Q): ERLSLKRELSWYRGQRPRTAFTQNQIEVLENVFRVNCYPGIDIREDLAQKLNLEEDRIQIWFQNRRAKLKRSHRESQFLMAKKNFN
# HESX1 [6] = target: HESX1 (Homo sapiens, UniProt Q9UBX0 95-180, P111T)
# Chain of HESX1 (Homo sapiens, UniProt Q9UBX0 95-180, P111T) (Q9UBX0 95-180 P111T): as the sequence (Q9UBX0 95-180 R109Q) above, with Q15R, P17T counted along it
# HESX1 [7] = target: HESX1 (Homo sapiens, UniProt Q9UBX0 95-180, F115L)
# Chain of HESX1 (Homo sapiens, UniProt Q9UBX0 95-180, F115L) (Q9UBX0 95-180 F115L): as the sequence (Q9UBX0 95-180 R109Q) above, with Q15R, F21L counted along it
# ALX1 [8] = target: ALX1 (Homo sapiens, UniProt Q15699 118-204)
# Chain of ALX1 (Homo sapiens, UniProt Q15699 118-204) (Q15699 118-204): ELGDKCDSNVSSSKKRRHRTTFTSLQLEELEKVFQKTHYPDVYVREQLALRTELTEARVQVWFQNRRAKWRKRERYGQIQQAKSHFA
# PROP1 [9] = target: PROP1 (Homo sapiens, UniProt O75360 56-141)
# Chain of PROP1 (Homo sapiens, UniProt O75360 56-141) (O75360 56-141): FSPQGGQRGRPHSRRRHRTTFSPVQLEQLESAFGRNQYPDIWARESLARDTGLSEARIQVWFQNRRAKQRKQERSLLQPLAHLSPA
# PROP1 [10] = target: PROP1 (Homo sapiens, UniProt O75360 56-141, R99H)
# Chain of PROP1 (Homo sapiens, UniProt O75360 56-141, R99H) (O75360 56-141 R99H): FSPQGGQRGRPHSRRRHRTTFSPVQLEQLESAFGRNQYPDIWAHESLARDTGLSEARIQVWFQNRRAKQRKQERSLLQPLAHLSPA
# PROP1 [11] = target: PROP1 (Homo sapiens, UniProt O75360 56-141, F88S)
# Chain of PROP1 (Homo sapiens, UniProt O75360 56-141, F88S) (O75360 56-141 F88S): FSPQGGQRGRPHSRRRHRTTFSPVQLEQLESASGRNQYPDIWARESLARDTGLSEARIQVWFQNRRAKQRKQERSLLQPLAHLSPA
# MSX2 [12] = target: MSX2 (Homo sapiens, UniProt P35548 130-214, R199I)
# Chain of MSX2 (Homo sapiens, UniProt P35548 130-214, R199I) (P35548 130-214 R199I): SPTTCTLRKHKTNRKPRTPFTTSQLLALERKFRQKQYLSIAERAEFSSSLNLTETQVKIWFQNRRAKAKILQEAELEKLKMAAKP
# MSX2 [13] = target: MSX2 (Homo sapiens, UniProt P35548 130-214)
# Chain of MSX2 (Homo sapiens, UniProt P35548 130-214) (P35548 130-214): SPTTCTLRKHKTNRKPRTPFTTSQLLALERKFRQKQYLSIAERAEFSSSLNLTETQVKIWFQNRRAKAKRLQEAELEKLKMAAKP
# MSX2 [14] = target: MSX2 (Homo sapiens, UniProt P35548 130-214, F161Y)
# Chain of MSX2 (Homo sapiens, UniProt P35548 130-214, F161Y) (P35548 130-214 F161Y): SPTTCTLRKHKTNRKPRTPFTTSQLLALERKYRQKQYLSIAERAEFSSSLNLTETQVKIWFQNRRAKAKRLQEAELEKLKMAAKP
# ALX3 [15] = target: ALX3 (Homo sapiens, UniProt O95076 139-225, L168Q)
# Chain of ALX3 (Homo sapiens, UniProt O95076 139-225, L168Q) (O95076 139-225 L168Q): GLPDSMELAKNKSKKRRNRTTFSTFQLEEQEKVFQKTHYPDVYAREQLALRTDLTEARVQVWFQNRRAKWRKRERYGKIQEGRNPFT
# ALX3 [16] = target: ALX3 (Homo sapiens, UniProt O95076 139-225, L168V)
# Chain of ALX3 (Homo sapiens, UniProt O95076 139-225, L168V) (O95076 139-225 L168V): as the sequence (O95076 139-225 L168Q) above, with Q30V counted along it
# Chain of HESX1 (Homo sapiens, UniProt Q9UBX0 95-180) (Q9UBX0 95-180): as the sequence (Q9UBX0 95-180 R109Q) above, with Q15R counted along it
# Chain of HESX1 (Homo sapiens, UniProt Q9UBX0 95-180, R165K) (Q9UBX0 95-180 R165K): as the sequence (Q9UBX0 95-180 R109Q) above, with Q15R, R71K counted along it
# Chain of ALX1 (Homo sapiens, UniProt Q15699 118-204, L144R) (Q15699 118-204 L144R): as the sequence (Q15699 118-204) above, with L27R counted along it
# Chain of ALX1 (Homo sapiens, UniProt Q15699 118-204, L144V) (Q15699 118-204 L144V): as the sequence (Q15699 118-204) above, with L27V counted along it
sequence,measurement,setting,value
CTGGGCTC,binding signal,HESX1 [1],"6.43 upbm affinity estimate (log intensity, higher = more binding, comparable within an allelic series)"
same,binding signal,HESX1 [2],"6.41 upbm affinity estimate (log intensity, higher = more binding, comparable within an allelic series)"
same,binding signal,ALX1 [3],"6.37 upbm affinity estimate (log intensity, higher = more binding, comparable within an allelic series)"
same,binding signal,ALX1 [4],"6.38 upbm affinity estimate (log intensity, higher = more binding, comparable within an allelic series)"
same,binding signal,HESX1 [5],"6.43 upbm affinity estimate (log intensity, higher = more binding, comparable within an allelic series)"
same,binding signal,HESX1 [6],"6.51 upbm affinity estimate (log intensity, higher = more binding, comparable within an allelic series)"
same,binding signal,HESX1 [7],"6.39 upbm affinity estimate (log intensity, higher = more binding, comparable within an allelic series)"
same,binding signal,ALX1 [8],"6.38 upbm affinity estimate (log intensity, higher = more binding, comparable within an allelic series)"
GACGGCGA,binding signal,HESX1 [1],"6.46 upbm affinity estimate (log intensity, higher = more binding, comparable within an allelic series)"
same,binding signal,HESX1 [2],"6.46 upbm affinity estimate (log intensity, higher = more binding, comparable within an allelic series)"
same,binding signal,HESX1 [5],"6.44 upbm affinity estimate (log intensity, higher = more binding, comparable within an allelic series)"
same,binding signal,HESX1 [6],"6.52 upbm affinity estimate (log intensity, higher = more binding, comparable within an allelic series)"
same,binding signal,HESX1 [7],"6.44 upbm affinity estimate (log intensity, higher = more binding, comparable within an allelic series)"
AGCCGGTC,binding signal,HESX1 [1],"6.51 upbm affinity estimate (log intensity, higher = more binding, comparable within an allelic series)"
same,binding signal,HESX1 [2],"6.44 upbm affinity estimate (log intensity, higher = more binding, comparable within an allelic series)"
same,binding signal,HESX1 [5],"6.51 upbm affinity estimate (log intensity, higher = more binding, comparable within an allelic series)"
same,binding signal,HESX1 [6],"6.57 upbm affinity estimate (log intensity, higher = more binding, comparable within an allelic series)"
same,binding signal,HESX1 [7],"6.52 upbm affinity estimate (log intensity, higher = more binding, comparable within an allelic series)"
CACCCGGC,binding signal,HESX1 [1],"6.47 upbm affinity estimate (log intensity, higher = more binding, comparable within an allelic series)"
same,binding signal,HESX1 [2],"6.48 upbm affinity estimate (log intensity, higher = more binding, comparable within an allelic series)"
same,binding signal,HESX1 [5],"6.53 upbm affinity estimate (log intensity, higher = more binding, comparable within an allelic series)"
same,binding signal,HESX1 [6],"6.47 upbm affinity estimate (log intensity, higher = more binding, comparable within an allelic series)"
same,binding signal,HESX1 [7],"6.3 upbm affinity estimate (log intensity, higher = more binding, comparable within an allelic series)"
AAGGGCAC,binding signal,HESX1 [1],"6.53 upbm affinity estimate (log intensity, higher = more binding, comparable within an allelic series)"
same,binding signal,HESX1 [2],"6.41 upbm affinity estimate (log intensity, higher = more binding, comparable within an allelic series)"
same,binding signal,HESX1 [5],"6.62 upbm affinity estimate (log intensity, higher = more binding, comparable within an allelic series)"
same,binding signal,HESX1 [6],"6.56 upbm affinity estimate (log intensity, higher = more binding, comparable within an allelic series)"
same,binding signal,HESX1 [7],"6.62 upbm affinity estimate (log intensity, higher = more binding, comparable within an allelic series)"
CGACGTTC,binding signal,HESX1 [1],"6.45 upbm affinity estimate (log intensity, higher = more binding, comparable within an allelic series)"
same,binding signal,HESX1 [2],"6.3 upbm affinity estimate (log intensity, higher = more binding, comparable within an allelic series)"
same,binding signal,HESX1 [5],"6.42 upbm affinity estimate (log intensity, higher = more binding, comparable within an allelic series)"
same,binding signal,HESX1 [6],"6.41 upbm affinity estimate (log intensity, higher = more binding, comparable within an allelic series)"
same,binding signal,HESX1 [7],"6.52 upbm affinity estimate (log intensity, higher = more binding, comparable within an allelic series)"
AGCCCGCG,binding signal,HESX1 [1],"6.57 upbm affinity estimate (log intensity, higher = more binding, comparable within an allelic series)"
same,binding signal,HESX1 [2],"6.54 upbm affinity estimate (log intensity, higher = more binding, comparable within an allelic series)"
same,binding signal,HESX1 [5],"6.6 upbm affinity estimate (log intensity, higher = more binding, comparable within an allelic series)"
same,binding signal,HESX1 [6],"6.57 upbm affinity estimate (log intensity, higher = more binding, comparable within an allelic series)"
same,binding signal,HESX1 [7],"6.48 upbm affinity estimate (log intensity, higher = more binding, comparable within an allelic series)"
CAGCTCGG,binding signal,HESX1 [1],"6.3 upbm affinity estimate (log intensity, higher = more binding, comparable within an allelic series)"
same,binding signal,HESX1 [2],"6.27 upbm affinity estimate (log intensity, higher = more binding, comparable within an allelic series)"
same,binding signal,HESX1 [5],"6.34 upbm affinity estimate (log intensity, higher = more binding, comparable within an allelic series)"
same,binding signal,HESX1 [6],"6.3 upbm affinity estimate (log intensity, higher = more binding, comparable within an allelic series)"
same,binding signal,HESX1 [7],"6.51 upbm affinity estimate (log intensity, higher = more binding, comparable within an allelic series)"
GAAAGGCC,binding signal,HESX1 [1],"6.41 upbm affinity estimate (log intensity, higher = more binding, comparable within an allelic series)"
same,binding signal,HESX1 [2],"6.39 upbm affinity estimate (log intensity, higher = more binding, comparable within an allelic series)"
same,binding signal,PROP1 [9],"6.76 upbm affinity estimate (log intensity, higher = more binding, comparable within an allelic series)"
same,binding signal,HESX1 [5],"6.49 upbm affinity estimate (log intensity, higher = more binding, comparable within an allelic series)"
same,binding signal,PROP1 [10],"6.79 upbm affinity estimate (log intensity, higher = more binding, comparable within an allelic series)"
same,binding signal,HESX1 [6],"6.47 upbm affinity estimate (log intensity, higher = more binding, comparable within an allelic series)"
same,binding signal,PROP1 [11],"6.75 upbm affinity estimate (log intensity, higher = more binding, comparable within an allelic series)"
same,binding signal,HESX1 [7],"6.63 upbm affinity estimate (log intensity, higher = more binding, comparable within an allelic series)"
CGGACAGA,binding signal,HESX1 [1],"6.41 upbm affinity estimate (log intensity, higher = more binding, comparable within an allelic series)"
same,binding signal,HESX1 [2],"6.53 upbm affinity estimate (log intensity, higher = more binding, comparable within an allelic series)"
same,binding signal,HESX1 [5],"6.49 upbm affinity estimate (log intensity, higher = more binding, comparable within an allelic series)"
same,binding signal,HESX1 [6],"6.59 upbm affinity estimate (log intensity, higher = more binding, comparable within an allelic series)"
same,binding signal,HESX1 [7],"6.58 upbm affinity estimate (log intensity, higher = more binding, comparable within an allelic series)"
CACGGCGC,binding signal,HESX1 [1],"6.6 upbm affinity estimate (log intensity, higher = more binding, comparable within an allelic series)"
same,binding signal,HESX1 [2],"6.29 upbm affinity estimate (log intensity, higher = more binding, comparable within an allelic series)"
same,binding signal,HESX1 [5],"6.5 upbm affinity estimate (log intensity, higher = more binding, comparable within an allelic series)"
same,binding signal,HESX1 [6],"6.54 upbm affinity estimate (log intensity, higher = more binding, comparable within an allelic series)"
same,binding signal,HESX1 [7],"6.57 upbm affinity estimate (log intensity, higher = more binding, comparable within an allelic series)"
AGTAATTG,binding signal,HESX1 [1],"11.8 upbm affinity estimate (log intensity, higher = more binding, comparable within an allelic series)"
same,binding signal,HESX1 [2],"12 upbm affinity estimate (log intensity, higher = more binding, comparable within an allelic series)"
same,binding signal,MSX2 [12],"12.5 upbm affinity estimate (log intensity, higher = more binding, comparable within an allelic series)"
same,binding signal,ALX1 [3],"11.4 upbm affinity estimate (log intensity, higher = more binding, comparable within an allelic series)"
same,binding signal,ALX1 [4],"10.9 upbm affinity estimate (log intensity, higher = more binding, comparable within an allelic series)"
same,binding signal,MSX2 [13],"13.7 upbm affinity estimate (log intensity, higher = more binding, comparable within an allelic series)"
same,binding signal,HESX1 [5],"8.47 upbm affinity estimate (log intensity, higher = more binding, comparable within an allelic series)"
same,binding signal,PROP1 [10],"11 upbm affinity estimate (log intensity, higher = more binding, comparable within an allelic series)"
same,binding signal,HESX1 [6],"10.3 upbm affinity estimate (log intensity, higher = more binding, comparable within an allelic series)"
same,binding signal,MSX2 [14],"13.4 upbm affinity estimate (log intensity, higher = more binding, comparable within an allelic series)"
same,binding signal,HESX1 [7],"7.48 upbm affinity estimate (log intensity, higher = more binding, comparable within an allelic series)"
same,binding signal,ALX1 [8],"12 upbm affinity estimate (log intensity, higher = more binding, comparable within an allelic series)"
CAGTGCCG,binding signal,HESX1 [1],"6.35 upbm affinity estimate (log intensity, higher = more binding, comparable within an allelic series)"
same,binding signal,HESX1 [2],"6.41 upbm affinity estimate (log intensity, higher = more binding, comparable within an allelic series)"
same,binding signal,HESX1 [5],"6.49 upbm affinity estimate (log intensity, higher = more binding, comparable within an allelic series)"
same,binding signal,HESX1 [6],"6.42 upbm affinity estimate (log intensity, higher = more binding, comparable within an allelic series)"
same,binding signal,HESX1 [7],"6.53 upbm affinity estimate (log intensity, higher = more binding, comparable within an allelic series)"
CTAGGGCC,binding signal,HESX1 [1],"6.49 upbm affinity estimate (log intensity, higher = more binding, comparable within an allelic series)"
same,binding signal,HESX1 [2],"6.45 upbm affinity estimate (log intensity, higher = more binding, comparable within an allelic series)"
same,binding signal,HESX1 [5],"6.47 upbm affinity estimate (log intensity, higher = more binding, comparable within an allelic series)"
same,binding signal,ALX3 [15],"7.79 upbm affinity estimate (log intensity, higher = more binding, comparable within an allelic series)"
same,binding signal,HESX1 [6],"6.36 upbm affinity estimate (log intensity, higher = more binding, comparable within an allelic series)"
same,binding signal,ALX3 [16],"7.77 upbm affinity estimate (log intensity, higher = more binding, comparable within an allelic series)"
same,binding signal,HESX1 [7],"6.42 upbm affinity estimate (log intensity, higher = more binding, comparable within an allelic series)"
CAAGCCGC,binding signal,HESX1 [1],"6.58 upbm affinity estimate (log intensity, higher = more binding, comparable within an allelic series)"
same,binding signal,HESX1 [2],"6.44 upbm affinity estimate (log intensity, higher = more binding, comparable within an allelic series)"
same,binding signal,PROP1 [9],"6.56 upbm affinity estimate (log intensity, higher = more binding, comparable within an allelic series)"
same,binding signal,HESX1 [5],"6.54 upbm affinity estimate (log intensity, higher = more binding, comparable within an allelic series)"
same,binding signal,PROP1 [10],"6.8 upbm affinity estimate (log intensity, higher = more binding, comparable within an allelic series)"
same,binding signal,HESX1 [6],"6.58 upbm affinity estimate (log intensity, higher = more binding, comparable within an allelic series)"
same,binding signal,PROP1 [11],"6.57 upbm affinity estimate (log intensity, higher = more binding, comparable within an allelic series)"
same,binding signal,HESX1 [7],"6.56 upbm affinity estimate (log intensity, higher = more binding, comparable within an allelic series)"
CTCAATAC,binding signal,HESX1 [1],"7.27 upbm affinity estimate (log intensity, higher = more binding, comparable within an allelic series)"
same,binding signal,HESX1 [2],"7.48 upbm affinity estimate (log intensity, higher = more binding, comparable within an allelic series)"
same,binding signal,HESX1 [5],"7.22 upbm affinity estimate (log intensity, higher = more binding, comparable within an allelic series)"
same,binding signal,HESX1 [6],"7.29 upbm affinity estimate (log intensity, higher = more binding, comparable within an allelic series)"
GCGTGGCC,binding signal,HESX1 [1],"6.46 upbm affinity estimate (log intensity, higher = more binding, comparable within an allelic series)"
same,binding signal,HESX1 [2],"6.31 upbm affinity estimate (log intensity, higher = more binding, comparable within an allelic series)"
same,binding signal,HESX1 [5],"6.39 upbm affinity estimate (log intensity, higher = more binding, comparable within an allelic series)"
same,binding signal,HESX1 [6],"6.37 upbm affinity estimate (log intensity, higher = more binding, comparable within an allelic series)"
same,binding signal,HESX1 [7],"6.39 upbm affinity estimate (log intensity, higher = more binding, comparable within an allelic series)"
